# Laboratory results as given in PubChem BioAssay (EPA / NIEHS).
# Records with an inconclusive call do not appear. The source made the active and inactive calls. The calls were made as follows: active = hit-call score of the fitted dose curve at least 0.9, where 1 is the maximum; inconclusive = response in the unintended direction; inactive = score below 0.9.
# Tests used:
# [1] = test system: rat Norepinephrine Transporter (NET), gene 83511; assay: NVS_TR_rNET: NovaScreen (NVS) Transporter Assay for rat Norepinephrine Transporter (NET) (AID 2283373)
# Summary of the method: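 Competitive radioligand displacement at the rat NET using forebrain membrane preparations, 1 h incubation, filter-based scintillation readout. Primary testing in duplicate at a single 25 uM concentration; confirmed actives retested across concentrations.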
# [2] = target: human Serotonin Transporter (SERT), SLC6A4 (gene 6532) (UniProt P31645); assay: NVS_TR_hSERT: NovaScreen (NVS) Transporter Assay for human Serotonin Transporter (SERT) (AID 2283372)
# Summary of the method: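 Human platelet membrane preparation; displacement of radioligand from serotonin transporter measured after 1 h by filtration and scintillation counting. Single 25 uM duplicate screen, then concentration series for actives, with DMSO as negative baseline.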
# Sequence of human Serotonin Transporter (SERT), SLC6A4 (gene 6532) (P31645 whole entry, looked up): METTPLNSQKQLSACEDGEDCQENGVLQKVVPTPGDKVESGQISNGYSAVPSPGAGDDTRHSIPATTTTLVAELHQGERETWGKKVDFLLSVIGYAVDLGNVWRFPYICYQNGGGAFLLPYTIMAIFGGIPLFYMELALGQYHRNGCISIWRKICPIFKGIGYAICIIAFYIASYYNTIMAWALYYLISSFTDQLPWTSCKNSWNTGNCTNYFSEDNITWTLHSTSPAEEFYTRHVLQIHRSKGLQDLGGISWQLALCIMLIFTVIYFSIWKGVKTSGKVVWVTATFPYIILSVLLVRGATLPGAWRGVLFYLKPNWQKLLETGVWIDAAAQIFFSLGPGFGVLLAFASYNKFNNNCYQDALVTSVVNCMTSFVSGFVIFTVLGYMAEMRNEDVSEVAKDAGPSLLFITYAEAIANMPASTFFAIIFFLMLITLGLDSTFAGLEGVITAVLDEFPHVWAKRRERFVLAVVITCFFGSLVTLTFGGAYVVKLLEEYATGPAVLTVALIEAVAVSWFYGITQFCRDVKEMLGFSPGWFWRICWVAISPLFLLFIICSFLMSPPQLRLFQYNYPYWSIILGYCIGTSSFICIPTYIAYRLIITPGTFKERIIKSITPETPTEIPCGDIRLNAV
compound,measurement,setting,value
Oc1ccc2c(c1)OC[C@@H](N1CCC(O)(c3ccc(F)cc3)CC1)[C@H]2O,outcome,[1],inactive
O=C(N[C@@H](Cc1ccccc1)[C@@H](O)C(=O)N1C[C@@H](O)[C@@H](O)C1)c1cc2cc(Cl)ccc2[nH]1,outcome,[2],inactive
O=[N+]([O-])C(CO)(CO)CO,outcome,[2],inactive
C=CCOC(=O)c1ccccc1C(=O)OCC=C,AC50,[1],25 µM (active)
